# Experiments:
# Assay in all cases: DAPPL (digital affinity profiling via proximity ligation, sequencing); 10 mM Tris-HCl pH 7.5, 50 mM NaCl, 1 mM DTT, 4% glycerol, room temperature, 30 min; GST-TFs on glutathione beads, 16-mer random dsDNA library, 0.1% formaldehyde crosslink after washing; high values mean tight binding
# FLI1 = target: T1, FLI1 (Homo sapiens, UniProt Q01543 1-452); conditions: protein: recombinant; tags: N-terminal GST; dsDNA, one strand shown
# T1 sequence: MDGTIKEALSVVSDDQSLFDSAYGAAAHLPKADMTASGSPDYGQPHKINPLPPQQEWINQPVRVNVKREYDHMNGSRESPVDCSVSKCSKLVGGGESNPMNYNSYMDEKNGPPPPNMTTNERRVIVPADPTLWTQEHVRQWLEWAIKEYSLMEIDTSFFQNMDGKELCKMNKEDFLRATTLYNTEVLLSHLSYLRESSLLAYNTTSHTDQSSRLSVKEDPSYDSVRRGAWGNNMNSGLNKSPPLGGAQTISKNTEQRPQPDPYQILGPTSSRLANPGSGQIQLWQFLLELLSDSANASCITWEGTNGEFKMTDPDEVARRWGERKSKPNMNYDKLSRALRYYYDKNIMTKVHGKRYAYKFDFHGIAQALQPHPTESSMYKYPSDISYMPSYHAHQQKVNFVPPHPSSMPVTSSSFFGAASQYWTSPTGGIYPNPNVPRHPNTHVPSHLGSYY
# Procedure, shortened: (§1)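 Yeast served to express human transcription factors as GST fusions, which were then captured on glutathione beads and labelled with DNA barcodes. Pooled with a tag-only sample, they were incubated with 200 nmole of a 16-mer random double-stranded DNA library for 30 min at room temperature in Tris/NaCl/DTT/glycerol buffer, washed, crosslinked with 0.1% formaldehyde, ligated by proximity, amplified by PCR and sequenced. Dividing each hexamer's read frequency for a factor by its frequency for the tag-only sample gives the binding signal.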
# ELK1 = target: T2, ELK1 (Homo sapiens, UniProt P19419 1-428); conditions: protein: recombinant; tags: N-terminal GST; dsDNA, one strand shown
# T2 sequence: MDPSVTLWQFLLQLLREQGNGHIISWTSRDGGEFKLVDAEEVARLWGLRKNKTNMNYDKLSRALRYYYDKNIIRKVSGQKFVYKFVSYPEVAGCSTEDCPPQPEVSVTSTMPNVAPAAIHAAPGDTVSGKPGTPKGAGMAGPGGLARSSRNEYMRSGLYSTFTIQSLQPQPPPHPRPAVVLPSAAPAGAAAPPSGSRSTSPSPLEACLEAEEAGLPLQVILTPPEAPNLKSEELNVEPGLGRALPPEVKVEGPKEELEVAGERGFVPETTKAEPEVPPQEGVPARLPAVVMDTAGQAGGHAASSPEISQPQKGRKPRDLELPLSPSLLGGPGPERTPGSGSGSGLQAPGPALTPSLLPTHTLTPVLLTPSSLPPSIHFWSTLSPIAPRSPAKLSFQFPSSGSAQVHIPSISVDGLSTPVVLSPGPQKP
# Procedure, shortened: as §1
# GABPA = target: T3, GABPA (Homo sapiens, UniProt Q06546 1-454); conditions: protein: recombinant; tags: N-terminal GST; dsDNA, one strand shown
# T3 sequence: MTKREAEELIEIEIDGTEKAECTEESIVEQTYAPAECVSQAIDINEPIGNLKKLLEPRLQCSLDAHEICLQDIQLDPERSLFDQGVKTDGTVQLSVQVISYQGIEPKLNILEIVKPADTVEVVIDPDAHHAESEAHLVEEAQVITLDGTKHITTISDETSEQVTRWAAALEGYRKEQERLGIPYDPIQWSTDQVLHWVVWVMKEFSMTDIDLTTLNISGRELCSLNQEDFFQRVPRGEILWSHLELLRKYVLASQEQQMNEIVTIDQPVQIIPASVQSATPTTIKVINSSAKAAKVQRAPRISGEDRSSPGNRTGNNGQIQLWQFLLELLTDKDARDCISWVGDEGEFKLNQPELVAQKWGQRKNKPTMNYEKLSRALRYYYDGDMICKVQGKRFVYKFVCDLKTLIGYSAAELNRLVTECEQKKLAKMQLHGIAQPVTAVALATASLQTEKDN
# Procedure, shortened: as §1
# ERG = target: T4, ERG (Homo sapiens, UniProt P11308 1-479); conditions: protein: recombinant; tags: N-terminal GST; dsDNA, one strand shown
# T4 sequence: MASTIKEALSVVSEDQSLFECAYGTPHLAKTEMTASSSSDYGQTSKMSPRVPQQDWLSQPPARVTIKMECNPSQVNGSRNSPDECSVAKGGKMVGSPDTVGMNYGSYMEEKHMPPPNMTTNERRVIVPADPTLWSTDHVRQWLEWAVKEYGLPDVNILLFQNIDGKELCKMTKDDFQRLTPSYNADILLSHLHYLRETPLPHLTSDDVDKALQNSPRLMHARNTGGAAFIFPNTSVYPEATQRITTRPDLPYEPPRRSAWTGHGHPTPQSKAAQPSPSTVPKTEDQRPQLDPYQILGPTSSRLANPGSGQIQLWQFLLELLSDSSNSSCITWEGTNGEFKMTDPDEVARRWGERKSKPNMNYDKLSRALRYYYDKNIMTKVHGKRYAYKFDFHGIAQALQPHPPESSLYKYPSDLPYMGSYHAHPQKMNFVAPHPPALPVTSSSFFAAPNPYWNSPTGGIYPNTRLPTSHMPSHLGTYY
# Procedure, shortened: as §1
# ELF1 = ELF1 (Homo sapiens, UniProt P32519 1-619); conditions: protein: recombinant; tags: N-terminal GST; dsDNA, one strand shown
# ELF1, sequence (P32519 whole entry): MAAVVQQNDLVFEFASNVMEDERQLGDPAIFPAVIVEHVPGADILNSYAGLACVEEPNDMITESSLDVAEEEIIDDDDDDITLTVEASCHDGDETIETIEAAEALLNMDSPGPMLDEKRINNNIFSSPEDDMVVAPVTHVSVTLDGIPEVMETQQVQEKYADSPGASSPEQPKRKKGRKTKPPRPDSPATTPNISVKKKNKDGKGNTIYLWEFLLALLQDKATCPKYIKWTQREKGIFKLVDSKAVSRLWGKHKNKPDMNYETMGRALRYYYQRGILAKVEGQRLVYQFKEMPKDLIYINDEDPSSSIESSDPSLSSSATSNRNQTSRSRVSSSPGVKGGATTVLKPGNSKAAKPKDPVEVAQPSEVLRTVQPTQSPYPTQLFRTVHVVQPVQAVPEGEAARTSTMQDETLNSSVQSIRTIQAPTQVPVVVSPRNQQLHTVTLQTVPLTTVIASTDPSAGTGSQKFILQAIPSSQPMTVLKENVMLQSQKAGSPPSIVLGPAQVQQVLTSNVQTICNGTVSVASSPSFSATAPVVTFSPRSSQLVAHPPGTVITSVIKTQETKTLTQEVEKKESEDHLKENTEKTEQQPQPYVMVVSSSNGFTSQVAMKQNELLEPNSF
# Procedure, shortened: as §1
# EHF = target: T5, EHF (Homo sapiens, UniProt Q9NZC4 1-300); conditions: protein: recombinant; tags: N-terminal GST; dsDNA, one strand shown
# T5 sequence: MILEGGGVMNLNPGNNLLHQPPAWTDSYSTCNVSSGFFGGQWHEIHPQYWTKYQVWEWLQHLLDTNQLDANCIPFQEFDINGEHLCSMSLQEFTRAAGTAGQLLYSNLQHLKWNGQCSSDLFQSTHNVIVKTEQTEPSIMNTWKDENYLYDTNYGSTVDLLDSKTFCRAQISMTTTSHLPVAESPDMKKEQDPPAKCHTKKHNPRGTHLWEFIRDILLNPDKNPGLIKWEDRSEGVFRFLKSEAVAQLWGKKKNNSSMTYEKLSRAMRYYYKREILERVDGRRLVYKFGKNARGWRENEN
# Procedure, shortened: as §1
# SPI1 = SPI1 (Homo sapiens, UniProt P17947 1-270); conditions: protein: recombinant; tags: N-terminal GST; dsDNA, one strand shown
# Procedure, shortened: as §1
# SPIB = SPIB (Homo sapiens, UniProt Q01892 1-262); conditions: protein: recombinant; tags: N-terminal GST; dsDNA, one strand shown
# SPIB, sequence (Q01892 whole entry): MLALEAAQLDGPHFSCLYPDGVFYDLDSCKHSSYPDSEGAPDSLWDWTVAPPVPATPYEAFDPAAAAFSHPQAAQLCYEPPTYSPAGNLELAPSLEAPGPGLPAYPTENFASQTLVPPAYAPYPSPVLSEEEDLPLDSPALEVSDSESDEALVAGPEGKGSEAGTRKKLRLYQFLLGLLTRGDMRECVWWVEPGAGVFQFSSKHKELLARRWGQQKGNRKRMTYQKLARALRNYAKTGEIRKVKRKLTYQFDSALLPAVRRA
# Procedure, shortened: as §1
# ELK3 = target: T6, ELK3 (Homo sapiens, UniProt P41970 1-407); conditions: protein: recombinant; tags: N-terminal GST; dsDNA, one strand shown
# T6 sequence: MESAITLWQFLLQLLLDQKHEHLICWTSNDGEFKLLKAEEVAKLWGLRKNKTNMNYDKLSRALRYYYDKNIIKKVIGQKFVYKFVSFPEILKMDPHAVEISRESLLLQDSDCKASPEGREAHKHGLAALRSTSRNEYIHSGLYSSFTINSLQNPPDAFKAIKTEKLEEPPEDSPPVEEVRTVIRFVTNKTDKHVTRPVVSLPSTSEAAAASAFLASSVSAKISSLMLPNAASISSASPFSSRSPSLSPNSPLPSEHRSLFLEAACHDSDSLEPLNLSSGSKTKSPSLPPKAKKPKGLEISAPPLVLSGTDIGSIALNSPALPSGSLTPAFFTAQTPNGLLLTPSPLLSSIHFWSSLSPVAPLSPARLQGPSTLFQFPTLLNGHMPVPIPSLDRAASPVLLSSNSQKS
# Procedure, shortened: as §1
# FEV = target: T7, FEV (Homo sapiens, UniProt Q99581 1-238); conditions: protein: recombinant; tags: N-terminal GST; dsDNA, one strand shown
# T7 sequence: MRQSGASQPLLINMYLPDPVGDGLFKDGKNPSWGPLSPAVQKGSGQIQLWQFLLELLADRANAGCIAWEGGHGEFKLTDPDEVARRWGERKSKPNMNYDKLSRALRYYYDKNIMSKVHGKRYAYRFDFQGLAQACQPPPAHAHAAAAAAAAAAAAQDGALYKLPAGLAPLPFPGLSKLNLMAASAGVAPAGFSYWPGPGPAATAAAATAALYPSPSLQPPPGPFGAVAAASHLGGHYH
# Procedure, shortened: as §1
# ETV5 = ETV5 (Homo sapiens, UniProt P41161 1-510); conditions: protein: recombinant; tags: N-terminal GST; dsDNA, one strand shown
# ETV5, sequence (P41161 whole entry): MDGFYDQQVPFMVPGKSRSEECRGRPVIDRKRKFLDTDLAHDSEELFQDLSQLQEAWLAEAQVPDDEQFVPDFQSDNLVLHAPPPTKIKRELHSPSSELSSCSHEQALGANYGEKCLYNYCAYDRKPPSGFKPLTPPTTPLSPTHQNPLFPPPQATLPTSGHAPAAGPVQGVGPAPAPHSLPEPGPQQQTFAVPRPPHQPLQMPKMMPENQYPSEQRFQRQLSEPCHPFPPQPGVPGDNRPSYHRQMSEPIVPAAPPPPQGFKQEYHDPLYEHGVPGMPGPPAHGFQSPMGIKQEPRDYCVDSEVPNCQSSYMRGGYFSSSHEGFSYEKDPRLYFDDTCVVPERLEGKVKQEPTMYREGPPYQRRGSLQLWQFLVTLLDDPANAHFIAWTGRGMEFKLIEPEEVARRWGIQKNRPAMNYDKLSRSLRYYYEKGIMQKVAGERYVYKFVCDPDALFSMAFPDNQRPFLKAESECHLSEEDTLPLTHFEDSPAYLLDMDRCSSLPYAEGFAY
# Procedure, shortened: as §1
# HSF1 = HSF1 (Homo sapiens, UniProt Q00613 1-529); conditions: protein: recombinant; tags: N-terminal GST; chain copies: 3; dsDNA, one strand shown
# HSF1, sequence (Q00613 whole entry): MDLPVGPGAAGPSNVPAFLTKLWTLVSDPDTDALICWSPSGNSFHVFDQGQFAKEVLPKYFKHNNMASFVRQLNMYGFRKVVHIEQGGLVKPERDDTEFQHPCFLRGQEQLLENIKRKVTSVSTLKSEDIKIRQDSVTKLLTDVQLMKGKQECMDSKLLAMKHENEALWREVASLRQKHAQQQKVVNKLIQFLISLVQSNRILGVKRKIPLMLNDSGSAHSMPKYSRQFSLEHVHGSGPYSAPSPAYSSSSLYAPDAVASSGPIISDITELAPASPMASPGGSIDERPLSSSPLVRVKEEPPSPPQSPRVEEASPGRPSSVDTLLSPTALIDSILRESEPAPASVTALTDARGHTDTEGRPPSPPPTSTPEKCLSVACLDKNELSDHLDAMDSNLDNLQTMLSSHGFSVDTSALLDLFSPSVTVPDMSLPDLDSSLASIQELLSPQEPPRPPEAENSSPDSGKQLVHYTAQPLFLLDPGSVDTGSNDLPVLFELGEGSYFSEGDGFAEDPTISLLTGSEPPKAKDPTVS
# Procedure, shortened: as §1
# SPIC = target: T8, SPIC (Homo sapiens, UniProt Q8N5J4 1-248); conditions: protein: recombinant; tags: N-terminal GST; dsDNA, one strand shown
# T8 sequence: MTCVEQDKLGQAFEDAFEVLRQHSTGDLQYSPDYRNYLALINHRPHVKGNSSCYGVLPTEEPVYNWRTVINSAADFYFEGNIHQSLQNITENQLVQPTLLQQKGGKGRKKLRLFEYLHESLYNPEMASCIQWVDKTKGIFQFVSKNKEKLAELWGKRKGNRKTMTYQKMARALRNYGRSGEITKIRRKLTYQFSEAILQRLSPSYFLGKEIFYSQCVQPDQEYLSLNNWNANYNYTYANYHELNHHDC
# Procedure, shortened: as §1
# ELF4 = ELF4 (Homo sapiens, UniProt Q99607 1-663); conditions: protein: recombinant; tags: N-terminal GST; dsDNA, one strand shown
# ELF4, sequence (Q99607 whole entry): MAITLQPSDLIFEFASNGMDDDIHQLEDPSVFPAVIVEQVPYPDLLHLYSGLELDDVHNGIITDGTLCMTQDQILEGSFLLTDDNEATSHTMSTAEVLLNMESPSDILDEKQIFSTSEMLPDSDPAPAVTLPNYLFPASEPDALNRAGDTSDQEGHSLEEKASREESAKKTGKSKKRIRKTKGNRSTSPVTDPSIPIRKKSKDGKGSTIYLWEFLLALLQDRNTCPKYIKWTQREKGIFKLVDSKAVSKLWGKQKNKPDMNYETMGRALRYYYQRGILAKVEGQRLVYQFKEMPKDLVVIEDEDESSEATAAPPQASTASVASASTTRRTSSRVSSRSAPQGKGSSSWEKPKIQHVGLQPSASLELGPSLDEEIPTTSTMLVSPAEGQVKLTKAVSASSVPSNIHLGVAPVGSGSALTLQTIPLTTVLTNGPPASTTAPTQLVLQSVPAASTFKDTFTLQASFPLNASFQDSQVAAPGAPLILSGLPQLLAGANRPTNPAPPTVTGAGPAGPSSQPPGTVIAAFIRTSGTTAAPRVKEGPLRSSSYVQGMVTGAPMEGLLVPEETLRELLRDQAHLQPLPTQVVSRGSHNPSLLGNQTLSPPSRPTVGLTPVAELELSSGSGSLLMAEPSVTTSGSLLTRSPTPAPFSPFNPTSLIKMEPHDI
# Procedure, shortened: as §1
# ELK4 = target: T9, ELK4 (Homo sapiens, UniProt P28324-2 1-405); conditions: protein: recombinant; tags: N-terminal GST; dsDNA, one strand shown
# T9 sequence: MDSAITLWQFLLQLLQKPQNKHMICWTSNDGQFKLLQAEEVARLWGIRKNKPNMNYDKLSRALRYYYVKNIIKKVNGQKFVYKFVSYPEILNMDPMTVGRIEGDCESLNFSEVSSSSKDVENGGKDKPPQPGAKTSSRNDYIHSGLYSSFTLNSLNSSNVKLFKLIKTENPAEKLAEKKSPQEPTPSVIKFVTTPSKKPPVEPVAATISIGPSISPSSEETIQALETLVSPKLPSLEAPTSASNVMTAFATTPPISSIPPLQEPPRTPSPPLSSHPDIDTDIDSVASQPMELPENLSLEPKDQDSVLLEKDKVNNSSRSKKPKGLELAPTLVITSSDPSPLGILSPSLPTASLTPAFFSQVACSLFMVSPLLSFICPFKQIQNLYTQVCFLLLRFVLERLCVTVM
# Procedure, shortened: as §1
# ETV2 = target: T10, ETV2 (Homo sapiens, UniProt O00321 1-342); conditions: protein: recombinant; tags: N-terminal GST; dsDNA, one strand shown
# T10 sequence: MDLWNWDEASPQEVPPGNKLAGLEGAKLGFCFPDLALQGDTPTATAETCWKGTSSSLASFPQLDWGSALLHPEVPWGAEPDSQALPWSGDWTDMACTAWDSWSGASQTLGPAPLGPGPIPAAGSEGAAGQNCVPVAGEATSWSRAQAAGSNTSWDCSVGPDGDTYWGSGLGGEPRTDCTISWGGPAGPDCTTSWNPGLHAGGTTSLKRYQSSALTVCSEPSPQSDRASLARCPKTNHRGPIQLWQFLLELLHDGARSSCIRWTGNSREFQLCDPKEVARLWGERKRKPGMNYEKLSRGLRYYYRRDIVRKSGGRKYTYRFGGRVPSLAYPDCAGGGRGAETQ
# Procedure, shortened: as §1
# ELF3 = target: T11, ELF3 (Homo sapiens, UniProt P78545 1-371); conditions: protein: recombinant; tags: N-terminal GST; dsDNA, one strand shown
# T11 sequence: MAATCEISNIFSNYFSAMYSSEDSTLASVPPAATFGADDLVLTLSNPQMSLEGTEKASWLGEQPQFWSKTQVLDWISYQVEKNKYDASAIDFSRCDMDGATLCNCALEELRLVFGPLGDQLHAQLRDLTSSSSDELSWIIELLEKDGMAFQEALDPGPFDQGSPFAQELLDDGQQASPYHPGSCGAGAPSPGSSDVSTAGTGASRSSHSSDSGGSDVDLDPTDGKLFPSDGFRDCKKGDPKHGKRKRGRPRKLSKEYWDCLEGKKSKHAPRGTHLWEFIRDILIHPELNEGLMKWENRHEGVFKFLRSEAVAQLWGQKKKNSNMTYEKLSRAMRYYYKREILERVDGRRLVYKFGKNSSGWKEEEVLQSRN
# Procedure, shortened: as §1
# CRX = CRX (Homo sapiens, UniProt O43186 1-299); conditions: protein: recombinant; tags: N-terminal GST; dsDNA, one strand shown
# CRX, sequence (O43186 whole entry): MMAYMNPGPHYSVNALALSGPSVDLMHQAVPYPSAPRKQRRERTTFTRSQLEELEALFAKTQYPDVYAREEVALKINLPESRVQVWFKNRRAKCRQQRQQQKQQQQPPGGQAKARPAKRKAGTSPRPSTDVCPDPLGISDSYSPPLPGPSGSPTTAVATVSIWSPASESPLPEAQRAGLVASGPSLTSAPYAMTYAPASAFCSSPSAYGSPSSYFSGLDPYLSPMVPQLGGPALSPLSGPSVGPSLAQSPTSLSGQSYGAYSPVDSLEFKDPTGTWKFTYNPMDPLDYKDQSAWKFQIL
# Procedure, shortened: as §1
# ETV1 = ETV1 (Homo sapiens, UniProt P50549 1-477); conditions: protein: recombinant; tags: N-terminal GST; dsDNA, one strand shown
# ETV1, sequence (P50549 whole entry): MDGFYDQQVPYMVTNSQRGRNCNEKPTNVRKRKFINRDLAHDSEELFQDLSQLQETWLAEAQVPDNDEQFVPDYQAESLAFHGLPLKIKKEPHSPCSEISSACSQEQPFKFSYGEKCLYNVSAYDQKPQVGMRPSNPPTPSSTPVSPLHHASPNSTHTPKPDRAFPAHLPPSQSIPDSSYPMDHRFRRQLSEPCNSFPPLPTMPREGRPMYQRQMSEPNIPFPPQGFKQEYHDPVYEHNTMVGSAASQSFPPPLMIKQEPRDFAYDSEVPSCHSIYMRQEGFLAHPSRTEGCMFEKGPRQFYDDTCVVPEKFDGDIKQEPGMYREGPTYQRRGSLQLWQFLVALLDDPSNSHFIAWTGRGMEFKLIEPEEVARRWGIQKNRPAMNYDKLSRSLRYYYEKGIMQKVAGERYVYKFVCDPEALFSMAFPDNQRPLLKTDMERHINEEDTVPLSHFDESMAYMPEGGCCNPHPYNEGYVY
# Procedure, shortened: as §1
sequence,measurement,setting,value
CTGCCT,binding signal,FLI1,"1.2 fold enrichment (6-mer frequency, TF over GST control)"
same,binding signal,ELK1,"1.28 fold enrichment (6-mer frequency, TF over GST control)"
same,binding signal,GABPA,"1.33 fold enrichment (6-mer frequency, TF over GST control)"
same,binding signal,ERG,"1.18 fold enrichment (6-mer frequency, TF over GST control)"
same,binding signal,ELF1,"1.34 fold enrichment (6-mer frequency, TF over GST control)"
same,binding signal,EHF,"1.33 fold enrichment (6-mer frequency, TF over GST control)"
same,binding signal,SPI1,"1.27 fold enrichment (6-mer frequency, TF over GST control)"
same,binding signal,SPIB,"1.21 fold enrichment (6-mer frequency, TF over GST control)"
same,binding signal,ELK3,"1.04 fold enrichment (6-mer frequency, TF over GST control)"
same,binding signal,FEV,"1.2 fold enrichment (6-mer frequency, TF over GST control)"
same,binding signal,ETV5,"1.18 fold enrichment (6-mer frequency, TF over GST control)"
same,binding signal,HSF1,"1.13 fold enrichment (6-mer frequency, TF over GST control)"
same,binding signal,SPIC,"1.07 fold enrichment (6-mer frequency, TF over GST control)"
same,binding signal,ELF4,"1.21 fold enrichment (6-mer frequency, TF over GST control)"
same,binding signal,ELK4,"1.14 fold enrichment (6-mer frequency, TF over GST control)"
same,binding signal,ETV2,"1.15 fold enrichment (6-mer frequency, TF over GST control)"
same,binding signal,ELF3,"1.17 fold enrichment (6-mer frequency, TF over GST control)"
same,binding signal,CRX,"1.11 fold enrichment (6-mer frequency, TF over GST control)"
same,binding signal,ETV1,"1.24 fold enrichment (6-mer frequency, TF over GST control)"

# Reference: PMC7862700, “An all-to-all approach to the identification of sequence-specific readers for epigenetic DNA modifications on cytosine”
